Source: PubChem BioAssay (NCI)
“And” between values parts separate entries of the source, which are not always exact repeats. Identical values can stand only once. The panel holds about 79,000 compounds, 15% with a hit somewhere; the sample as a whole holds those more often. The source holds several records for some structures; these can differ, active in one and inactive in another. The source made the active and inactive calls. Rule as the data show it: active = growth inhibition above about 70%; inactive = the rest.

Assays:
[1] = NCI Yeast Anticancer Drug Screen. Data for the mec2-1 strain (AID 157); conditions: S. cerevisiae mec2-1 strain, stronger effect = higher value
How it was run: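 Each compound was tested on mec2-1 yeast, a strain altered in DNA damage repair or cell cycle control. Growth inhibition is reported relative to vehicle.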

[2] = NCI Yeast Anticancer Drug Screen. Data for the rad14 strain (AID 159);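 also: 0% = growth of vehicle-treated control cultures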; conditions: S. cerevisiae rad14 strain growth inhibition, stronger effect = higher value
How it was run: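 Compound-treated yeast with a defined DNA-repair lesion; growth inhibition normalised to vehicle-treated cultures.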

[3] = NCI Yeast Anticancer Drug Screen. Data for the sgs1 mgt1 strain (AID 161);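 also: 0% = growth of cultures given vehicle only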; conditions: S. cerevisiae sgs1 mgt1 strain, stronger effect = higher value
How it was run: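 Mutant yeast exposed to compound; growth scored against vehicle-only wells.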

[4] = NCI Yeast Anticancer Drug Screen. Data for the CLN2oe strain (AID 163);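 also: 0% = growth of vehicle-only control cultures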; conditions: S. cerevisiae CLN2oe strain, stronger effect = higher value
How it was run: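 First, the altered yeast strain was treated with each compound; second, its growth was measured; finally, inhibition was derived by comparison with vehicle controls.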

[5] = NCI Yeast Anticancer Drug Screen. Data for the cln2 rad14 strain (AID 165);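 also: 0% = growth equal to vehicle treated cultures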; conditions: S. cerevisiae cln2 rad14 strain, stronger effect = higher value
How it was run: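 Test compounds were added to cln2 rad14 yeast cultures; inhibition of growth was then determined by comparison with vehicle treatment.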

[6] = NCI Yeast Anticancer Drug Screen. Data for the bub3 strain (AID 167); conditions: S. cerevisiae bub3 mutant strain, stronger effect = higher value
How it was run: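 Growth of a checkpoint-deficient yeast mutant is measured after compound exposure. Values represent inhibition relative to vehicle.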

[7] = NCI Yeast Anticancer Drug Screen. Data for the wt2 strain (AID 169);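 also: 0% = growth of vehicle-treated yeast cultures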; conditions: S. cerevisiae wt2 strain growth inhibition, stronger effect = higher value
How it was run: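 The panel's yeast strains carry defined changes in DNA repair or cell cycle genes. Each strain is grown with compound, and growth loss is scored relative to vehicle.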

[8] = NCI Yeast Anticancer Drug Screen. Data for the mlh1 strain (AID 171);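 also: 0% = growth of vehicle-treated control cultures of the same strain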; conditions: S. cerevisiae mlh1 strain growth inhibition, stronger effect = higher value
How it was run: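 Inhibition values reflect reduced yeast growth in the presence of compound, referenced to vehicle controls, using a strain chosen for its alteration in DNA repair or cell cycle control.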

[9] = NCI Yeast Anticancer Drug Screen. Data for the sgs1 strain (AID 173);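 also: 0% = growth of vehicle-only control cultures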; conditions: S. cerevisiae sgs1 mutant, stronger effect = higher value
How it was run: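 Vehicle-treated cultures served as reference for growth inhibition of a yeast strain altered in DNA damage repair or cell cycle control after compound exposure.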

[10] = NCI Yeast Anticancer Drug Screen. Data for the mlh1 rad18 strain (AID 175); conditions: S. cerevisiae mlh1 rad18 strain growth inhibition, stronger effect = higher value
How it was run: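 Inhibition values reflect reduced growth of mutant yeast versus vehicle-treated controls following compound exposure; the mutations affect DNA damage repair.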

[11] = NCI Yeast Anticancer Drug Screen. Data for the rad18 strain (AID 177); conditions: S. cerevisiae rad18 mutant growth inhibition, stronger effect = higher value
How it was run: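 Steps: expose repair-mutant yeast to compound; measure growth; express as inhibition relative to vehicle control.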

[12] = NCI Yeast Anticancer Drug Screen. Data for the wt1 strain (AID 149);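 also: 0% = growth of vehicle-treated wt1 cultures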; conditions: S. cerevisiae wt1 strain (SPY 50644) growth inhibition, stronger effect = higher value
How it was run: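 Readout: yeast growth inhibition, normalised to vehicle controls, in the wt1 strain exposed to test compounds.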

[13] = NCI Yeast Anticancer Drug Screen. Data for the rad50EPP+ strain (AID 151);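 also: 0% = growth of vehicle-treated control cultures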; conditions: S. cerevisiae rad50 mutant strain, stronger effect = higher value
How it was run: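 Genetically defined yeast (rad50EPP+, DNA damage repair alteration) is grown with compound, and inhibition of growth is expressed relative to vehicle-treated controls.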

[14] = NCI Yeast Anticancer Drug Screen. Data for the mgt1 strain (AID 153); conditions: S. cerevisiae mgt1 mutant growth inhibition, stronger effect = higher value
How it was run: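 In the mgt1 strain, test compounds were added and growth inhibition was determined relative to vehicle-treated controls.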

[15] = NCI Yeast Anticancer Drug Screen. Data for the rad50 strain (AID 155);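 also: 0% = growth of vehicle-only cultures of the same strain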; conditions: S. cerevisiae rad50 strain growth inhibition, stronger effect = higher value
How it was run: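 Compounds were tested on a yeast strain with an engineered DNA damage repair alteration; the reported value is growth inhibition normalised to vehicle treatment.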

[16] = at 5.0 µM (retest, dose inferred, filed as 0.5)
[17] = at 50.0 µM (retest, dose inferred, filed as 5.0)

Measured: growth inhibition

COc1ccc2[nH]c3c(C)c4cc[n+](C)cc4c(C)c3c2c1
11% (inactive) and 73% (active): [7]; at 100.0 µM
50% (inactive) and 82% (active): [9]; at 100.0 µM
30% (inactive) and 79% (active): [6]; at 100.0 µM
inactive: [1]; at 100.0 µM 53% and 61% | [2]; at 1.2 µM 0% and 6% | [2]; at 3.7 µM 17% and 15% | [2]; at 11.0 µM 25% | [2]; at 33.0 µM 27% and 40% | [2]; at 100.0 µM 36% and 61% | [3]; [16] 18% and 28% | [3]; [17] 41% and 52% | [3]; at 50.0 µM 45.8% and 36.4% | [4]; at 1.2 µM 45% and -9% | [4]; at 3.7 µM 45% and 0% | [4]; at 11.0 µM 55% and -5% | [4]; at 33.0 µM 50% and 20% | [4]; at 100.0 µM 40% and 66% | [5]; [16] 2% and 24% | [5]; [17] 25% and 30% | [5]; at 50.0 µM 39.2% and 23.3% | [6]; at 1.2 µM 18% and 8% | [6]; at 3.7 µM 30% and 22% | [6]; [16] 19% and 2% | [6]; at 11.0 µM 28% and 23% | [6]; at 33.0 µM 33% and 32% | [6]; [17] 50% and 20% | [6]; at 50.0 µM 22.9% and 34.1% | [7]; at 1.2 µM -13% and -31% | [7]; at 3.7 µM -14% and -11% | [7]; at 11.0 µM -15% and -11% | [7]; at 33.0 µM -13% and 14% | [8]; at 1.2 µM 34% and 19% | [8]; at 3.7 µM 34% and 35% | [8]; at 11.0 µM 41% | [8]; at 33.0 µM 56% | [9]; at 1.2 µM 18% and 25% | [9]; at 3.7 µM 32% and 39% | [9]; at 11.0 µM 51% and 42% | [9]; at 33.0 µM 42% and 52% | [10]; [16] 23% and 19% | [10]; [17] 52% and 32% | [10]; at 50.0 µM 56.5% | [11]; at 1.2 µM 23% and 27% | [11]; at 3.7 µM 40% and 35% | [11]; at 11.0 µM 38% | [11]; at 33.0 µM 45% and 44%
41% (inactive) and 82% (active): [11]; at 100.0 µM
46% (inactive) and 77% (active): [8]; at 100.0 µM

O=c1[nH]c(=O)n(CCCO)cc1F
active: [3]; [17] 76%
inactive: [12]; at 1.2 µM -32% | [12]; at 3.7 µM 0% | [12]; at 11.0 µM -9% | [12]; at 33.0 µM 4% | [12]; at 100.0 µM -4% | [13]; at 1.2 µM -14% | [13]; at 3.7 µM -7% | [13]; at 11.0 µM -9% | [13]; at 33.0 µM -10% | [13]; at 100.0 µM -2% | [14]; at 1.2 µM -13% | [14]; at 3.7 µM -31% | [14]; at 11.0 µM -24% | [14]; at 33.0 µM -33% | [14]; at 100.0 µM -18% | [15]; at 1.2 µM -21% | [15]; at 3.7 µM -11% | [15]; [16] 42% | [15]; at 11.0 µM -10% | [15]; at 33.0 µM -12% | [15]; [17] 44% | [15]; at 50.0 µM 34.4% | [15]; at 100.0 µM -13% | [1]; at 1.2 µM -36% | [1]; at 3.7 µM -27% | [1]; [16] 24% | [1]; at 11.0 µM -41% | [1]; at 33.0 µM -33% | [1]; [17] 20% | [1]; at 50.0 µM -38.6% | [1]; at 100.0 µM -23% | [2]; at 1.2 µM -29% | [2]; at 3.7 µM -19% | [2]; at 11.0 µM -20% | [2]; at 33.0 µM -26% | [2]; at 100.0 µM -30% | [3]; [16] 58% | [3]; at 50.0 µM -33.4% | [4]; at 1.2 µM 3% | [4]; at 3.7 µM 8% | [4]; at 11.0 µM 9% | [4]; at 33.0 µM 3% | [4]; at 100.0 µM 7% | [5]; [16] 13% | [5]; [17] 26% | [5]; at 50.0 µM -8.55% | [6]; at 1.2 µM -14% | [6]; at 3.7 µM -22% | [6]; [16] 20% | [6]; at 11.0 µM -22% | [6]; at 33.0 µM -37% | [6]; [17] 15% | [6]; at 50.0 µM -26.6% | [6]; at 100.0 µM -21% | [7]; at 1.2 µM 3% | [7]; at 3.7 µM -6% | [7]; at 11.0 µM -14% | [7]; at 33.0 µM -22% | [7]; at 100.0 µM -18% | [8]; at 1.2 µM -30% | [8]; at 3.7 µM -15% | [8]; at 11.0 µM -19% | [8]; at 33.0 µM -15% | [8]; at 100.0 µM -19% | [9]; at 1.2 µM -27% | [9]; at 3.7 µM -16% | [9]; at 11.0 µM -24% | [9]; at 33.0 µM -3% | [9]; at 100.0 µM -11% | [10]; [16] 47% | [10]; [17] 45% | [10]; at 50.0 µM -41.3% | [11]; at 1.2 µM -18% | [11]; at 3.7 µM -6% | [11]; at 11.0 µM -4% | [11]; at 33.0 µM 13% | [11]; at 100.0 µM 42%
